Among the data in PubChem BioAssay (EPA / NIEHS) are outcome and AC50 values, retold here.

Assay [1] in a line: ATG_NFI_CIS: Attagene CIS-FACTORIAL HepG2 Assay for human Nuclear Factor I (NFI) (AID 2282989). The note with it: HepG2 cis-regulatory reporter, NFI response element transcription; actives raise or lower the signal. The procedure, abridged:
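Endogenous TF activity in HepG2 cells transiently transfected with cis-element-driven multiplexed reporter units, read 24 h after dosing. Reporter mRNA quantified by RT-PCR, 6-FAM labelling, HpaI digestion and capillary electrophoresis; bidirectional fit versus DMSO.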

The target of assay [2] is Myc proto-oncogene protein (Homo sapiens) (UniProt P01106). The assay can be described thus: ATG_Myc_CIS: Attagene CIS-FACTORIAL HepG2 Assay for human Myelocytomatosis (Myc) Proto-Oncogene Transcription Factor (AID 2282990). Particulars: HepG2, Attagene cis-reporter transcription factor activity; actives raise or lower the signal. The procedure, abridged:
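Read-out: fluorescent reporter mRNA fragments resolved by capillary electrophoresis after RT-PCR. Human HepG2 liver cells carried transfected cis-element reporter units and were dosed for 24 h. Gain or loss of signal fitted relative to DMSO baseline.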

Assay [3] can be described thus: ATG_NF_kB_CIS: Attagene CIS-FACTORIAL HepG2 Assay for human Nuclear Factor Kappa B (NF-kB) (AID 2282991). The note with it: HepG2 Attagene cis-factorial NF-kB reporter mRNA; actives raise or lower the signal. The procedure, abridged:
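After 24 h compound incubation, transfected HepG2 cells yield total RNA; reporter cDNA is PCR-amplified, end-labelled with 6-FAM, HpaI-digested and analysed on a genetic analyser. Endogenous factor activity, DMSO-referenced bidirectional fit.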

The nature of assay [4]: ATG_NRF2_ARE_CIS: Attagene CIS-FACTORIAL HepG2 Assay for human Nuclear Factor Erythroid 2 Related Factor 2 (NFR2) response to Antioxidant Response Elements (ARE) (AID 2282992). Particulars: HepG2 Attagene ARE/NRF2 reporter, transcription factor activity; actives raise or lower the signal. In a few lines:
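Fluorescence intensity of reporter-specific cDNA fragments, separated by capillary electrophoresis, reflects mRNA induction in transfected HepG2 cells at 24 h. Activity is fitted bidirectionally, DMSO serving as baseline.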

Assay [5] addresses Cellular tumor antigen p53 (Homo sapiens) (UniProt P04637). The assay can be described thus: ATG_p53_CIS: Attagene CIS-FACTORIAL HepG2 Assay for human p53 Transcription Factor (AID 2282994). Particulars: HepG2 p53 cis-element reporter, Attagene mRNA; actives raise or lower the signal. The procedure, abridged: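 Transiently transfected HepG2 (multiple cis reporter transcription units); exposure 24 h; reporter RNA via RT-PCR, 6-FAM extension, 2 h HpaI digest at 37 C, CE detection; DMSO baseline.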

Assay [6] is described as follows: BSK_3C_uPAR: BioMAP Diversity Plus: 3C Assay for Urokinase-type plasminogen activator receptor (uPAR) Biomarker Activity (AID 2282998). Particulars: BioMAP 3C HUVEC, uPAR biomarker ELISA; actives raise or lower the signal. The procedure, abridged:
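Primary human umbilical vein endothelial cells, 3C system; surface uPAR measured by ELISA 24 h after dosing. Cytotoxicity via SRB total protein in parallel cultures; bidirectional fit against DMSO.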
A general note: ELISA stands for enzyme-linked immunosorbent assay.

A short description of assay [7]: BSK_3C_VCAM1: BioMAP Diversity Plus: 3C Assay for Vascular cell adhesion molecule 1 (VCAM1) Biomarker Activity (AID 2282999). The note with it: BioMAP 3C HUVEC, VCAM1 ELISA, cytokine-stimulated; actives raise or lower the signal. In a few lines: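 HUVEC primary cells, 24 h compound exposure; VCAM-1 by ELISA; gain/loss of signal fitted bidirectionally vs DMSO baseline.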

The target of assay [8] is human Peroxisome Proliferator-activated Receptor delta (PPARd), PPARD (gene 5467) (UniProt Q03181). The assay can be described thus: ATG_PPARd_TRANS: Attagene TRANS-FACTORIAL HepG2 Assay for human Peroxisome Proliferator-activated Receptor delta (PPARd) (AID 2283002; active = hit-call score of the fitted dose curve at least 0.9, where 1 is the maximum). In a few lines:
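Read-out: reporter mRNA induction, quantified by fluorescent RT-PCR products resolved by capillary electrophoresis. Human HepG2 liver cells carried transiently transfected Gal4-UAS reporter constructs with chimeric NR-Gal4 fusions. Cells were dosed for 24 h; DMSO served as baseline.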

Read-out in assay [9]: Intercellular Adhesion Molecule 1 (ICAM1), ICAM1 (gene 3383)
The assay can be described thus: BSK_3C_ICAM1: BioMAP Diversity Plus: 3C Assay for Intercellular Adhesion Molecule 1 (ICAM1) Biomarker Activity (AID 2283003). The note with it: primary human endothelial cells (HUVEC); actives raise or lower the signal. In a few lines:
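Chemicals are dosed onto primary human umbilical vein endothelium (3C system). After 24 h, ICAM-1 is measured by ELISA, and responses are fitted bidirectionally relative to DMSO.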

The nature of assay [10]: BSK_3C_Proliferation: Cell Proliferation Assessment in the BioMAP Diversity Plus: 3C Assay (AID 2283006).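 As to AC50: potency may reflect either rise or fall in cell number versus DMSO.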 The note with it: primary human endothelial cells (HUVEC). In a few lines:
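Cells (human umbilical vein endothelial, sub-confluent) receive test chemical; after 48 h they are fixed in 10% trichloroacetic acid, stained with 0.1% SRB and read at 560 nm. Activity is referenced to DMSO, fitting increases and decreases.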

For assay [11], the target named is Nuclear receptor subfamily 1 group I member 2 (Homo sapiens) (UniProt O75469). The assay can be described thus: ATG_PXR_TRANS: Attagene TRANS-FACTORIAL HepG2 Assay for human Pregnane X Receptor (PXR) (AID 2283008; active = hit-call score of the fitted dose curve at least 0.9, where 1 is the maximum). The procedure, abridged:
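Transient HepG2 transfectants carrying multiplexed reporter transcription units; PXR activity read through a Gal4 chimera. 24 h exposure. RT-PCR/CE fluorescence; upward curve fit referenced to DMSO.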

Assay [12] can be described thus: ATG_Oct_MLP_CIS: Attagene CIS-FACTORIAL HepG2 Assay for human Octamer-Binding Transcription Factor (Oct) (AID 2282993). The note with it: HepG2 Attagene cis-factorial Oct reporter, mRNA; actives raise or lower the signal. In a few lines:
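HepG2 cells transiently transfected with cis-element-driven reporter transcription units (endogenous TF activity); 24 h compound exposure. Reporter mRNA quantified by RT-PCR, 6-FAM labelling, HpaI digestion and capillary electrophoresis; bidirectional fit versus DMSO baseline.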

Assay [13] has as its target human Peroxisome Proliferator-activated Receptor alpha (PPARa), PPARA (gene 5465) (UniProt Q07869). The assay can be described thus: ATG_PPARa_TRANS: Attagene TRANS-FACTORIAL HepG2 Assay for human Peroxisome Proliferator-activated Receptor alpha (PPARa) (AID 2283001; active = hit-call score of the fitted dose curve at least 0.9, where 1 is the maximum). In a few lines: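 HepG2, transient MRTU transfection, 24 h treatment. RT-PCR → FAM labelling → capillary electrophoresis. Fit vs DMSO, positive direction.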

Assay [14] concerns the target human Retinoic Acid Receptor beta (RARb), RARB (gene 5915) (UniProt P10826). Briefly: ATG_RARb_TRANS: Attagene TRANS-FACTORIAL HepG2 Assay for human Retinoic Acid Receptor beta (AID 2283004; active = hit-call score of the fitted dose curve at least 0.9, where 1 is the maximum). The procedure, abridged:
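HepG2 cells transiently transfected with multiplexed GAL4-UAS reporter units expressing chimeric NR–Gal4 fusions; 24 h compound exposure. Reporter mRNA quantified by RT-PCR, 6-FAM labelling, HpaI digestion and capillary electrophoresis; gain-of-signal fitted against DMSO baseline.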

Assay [15] addresses Retinoic acid receptor alpha (Homo sapiens) (UniProt P10276). Briefly: ATG_RARa_TRANS: Attagene TRANS-FACTORIAL HepG2 Assay for human Retinoic Acid Receptor alpha (RARa) (AID 2283005; active = hit-call score of the fitted dose curve at least 0.9, where 1 is the maximum). In a few lines:
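HepG2 transiently transfected with multiplex GAL4-UAS reporter units including a human RARa–GAL4 chimera; 24 h compound exposure. Reporter mRNA quantified by RT-PCR, 6-FAM labeling and capillary electrophoresis; gain of signal versus DMSO.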

Assay [16] concerns the target Peroxisome proliferator-activated receptor gamma (Homo sapiens) (UniProt P37231). Briefly: ATG_PPARg_TRANS: Attagene TRANS-FACTORIAL HepG2 Assay for human Peroxisome Proliferator-activated Receptor-gamma (PPARg) (AID 2283007; active = hit-call score of the fitted dose curve at least 0.9, where 1 is the maximum). In a few lines: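 Liver-derived HepG2 cells expressing an exogenous NR-Gal4 chimera alongside GAL4-UAS reporter genes; 24 h exposure. Fluorescence of reporter RT-PCR products, separated by capillary electrophoresis, gives mRNA induction relative to DMSO.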

Assay [17] deals with human Retinoic Acid Receptor gamma (RARg), RARG (gene 5916) (UniProt P13631). The assay can be described thus: ATG_RARg_TRANS: Attagene TRANS-FACTORIAL HepG2 Assay for human Retinoic Acid Receptor gamma (RARg) (AID 2283009; active = hit-call score of the fitted dose curve at least 0.9, where 1 is the maximum). The procedure, abridged:
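TRANS format measured activity of exogenous NR-GAL4 fusion (RARg) in transfected HepG2 liver cells after 24 h dosing. Induced reporter RNA was detected by RT-PCR/capillary electrophoresis fluorescence, analysed in the positive direction against DMSO.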

Assay [18] can be described thus: BSK_3C_TissueFactor: BioMAP Diversity Plus: 3C Assay for Tissue Factor Biomarker Activity (AID 2282997). The note with it: BioMAP 3C HUVEC, tissue factor biomarker readout; actives raise or lower the signal. The procedure, abridged: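 Readout: Tissue Factor ELISA. Cells: human primary umbilical vein endothelium. Time: 24 h after dosing. Analysis: bidirectional fit, DMSO baseline.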

A short description of assay [19]: BSK_4H_Eotaxin3: BioMAP Diversity Plus: 4H Assay for Eotaxin 3 Biomarker Activity (AID 2283000).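 Also: CCL26 protein level quantified by ELISA in parallel with SRB cytotoxicity check.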 Particulars: primary human endothelial cells (HUVEC); actives raise or lower the signal. In a few lines:
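HUVEC, 24 h post-dose, ELISA for Eotaxin-3/CCL26. Gain or loss of signal fitted bidirectionally vs DMSO baseline.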

Several values for one entry are separate records, joined by “and”; a condition that tells them apart may be missing. Identical values can stand only once. Results filed as inconclusive are left out. More than one record can exist for a structure, and the calls need not agree. Activity calls are given as the source filed them. The calls were made as follows, unless noted: active = hit-call score of the fitted dose curve at least 0.9, where 1 is the maximum; inactive = score below 0.9.

Sequence of human Retinoic Acid Receptor gamma (RARg), RARG (gene 5916) (P13631 whole entry, looked up, the tested form may be a part): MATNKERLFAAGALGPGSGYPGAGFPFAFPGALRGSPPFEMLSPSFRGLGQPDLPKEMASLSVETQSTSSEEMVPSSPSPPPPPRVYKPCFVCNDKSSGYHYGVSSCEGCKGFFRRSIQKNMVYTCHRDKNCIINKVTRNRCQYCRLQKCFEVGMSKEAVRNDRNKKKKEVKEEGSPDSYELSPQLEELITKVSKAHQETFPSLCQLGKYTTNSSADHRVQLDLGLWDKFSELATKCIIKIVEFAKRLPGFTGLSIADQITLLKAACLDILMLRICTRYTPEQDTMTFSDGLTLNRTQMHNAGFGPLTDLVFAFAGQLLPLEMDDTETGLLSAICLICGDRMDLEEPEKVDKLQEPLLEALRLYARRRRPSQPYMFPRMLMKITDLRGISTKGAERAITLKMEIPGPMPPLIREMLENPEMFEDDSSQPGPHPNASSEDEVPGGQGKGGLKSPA
Sequence of Retinoic acid receptor alpha (Homo sapiens) (P10276 whole entry, looked up, the tested form may be a part): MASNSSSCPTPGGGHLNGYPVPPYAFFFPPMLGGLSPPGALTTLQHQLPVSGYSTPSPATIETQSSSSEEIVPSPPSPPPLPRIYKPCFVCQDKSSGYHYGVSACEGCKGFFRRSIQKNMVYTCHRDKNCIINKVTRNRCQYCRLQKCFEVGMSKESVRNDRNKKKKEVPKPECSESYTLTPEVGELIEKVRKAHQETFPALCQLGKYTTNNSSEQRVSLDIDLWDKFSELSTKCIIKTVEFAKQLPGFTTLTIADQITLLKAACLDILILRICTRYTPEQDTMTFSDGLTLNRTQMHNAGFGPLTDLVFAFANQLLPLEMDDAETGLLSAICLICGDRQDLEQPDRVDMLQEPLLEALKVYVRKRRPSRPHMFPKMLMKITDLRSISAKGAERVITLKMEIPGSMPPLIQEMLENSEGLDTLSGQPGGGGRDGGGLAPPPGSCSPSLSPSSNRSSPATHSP
Sequence of human Peroxisome Proliferator-activated Receptor alpha (PPARa), PPARA (gene 5465) (Q07869 whole entry, looked up): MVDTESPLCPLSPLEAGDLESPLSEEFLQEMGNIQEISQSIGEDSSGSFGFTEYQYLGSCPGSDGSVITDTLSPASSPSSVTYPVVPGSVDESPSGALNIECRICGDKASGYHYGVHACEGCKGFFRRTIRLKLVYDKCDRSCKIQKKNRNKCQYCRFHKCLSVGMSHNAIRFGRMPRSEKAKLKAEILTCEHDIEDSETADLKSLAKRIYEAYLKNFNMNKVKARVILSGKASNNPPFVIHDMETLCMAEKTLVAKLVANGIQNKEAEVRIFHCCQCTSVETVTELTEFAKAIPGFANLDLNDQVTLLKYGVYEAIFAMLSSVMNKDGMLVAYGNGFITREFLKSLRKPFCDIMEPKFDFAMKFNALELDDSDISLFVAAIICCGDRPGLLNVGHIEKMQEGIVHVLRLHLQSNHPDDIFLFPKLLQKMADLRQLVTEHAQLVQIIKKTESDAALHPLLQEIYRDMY
Sequence of Peroxisome proliferator-activated receptor gamma (Homo sapiens) (P37231 whole entry, looked up, the tested form may be a part): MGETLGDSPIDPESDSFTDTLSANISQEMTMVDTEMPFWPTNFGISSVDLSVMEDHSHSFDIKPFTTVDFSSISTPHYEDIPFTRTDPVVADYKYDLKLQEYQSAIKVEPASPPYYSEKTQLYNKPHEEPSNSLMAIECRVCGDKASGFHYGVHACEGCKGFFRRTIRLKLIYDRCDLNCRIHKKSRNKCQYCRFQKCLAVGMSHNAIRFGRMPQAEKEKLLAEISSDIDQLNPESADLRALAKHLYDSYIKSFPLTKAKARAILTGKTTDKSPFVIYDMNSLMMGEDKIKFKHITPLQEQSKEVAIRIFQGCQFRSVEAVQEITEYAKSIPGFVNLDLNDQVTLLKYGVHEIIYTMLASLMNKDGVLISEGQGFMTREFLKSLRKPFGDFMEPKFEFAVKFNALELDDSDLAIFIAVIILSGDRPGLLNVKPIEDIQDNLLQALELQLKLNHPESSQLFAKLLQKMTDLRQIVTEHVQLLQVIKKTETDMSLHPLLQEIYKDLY
Sequence of human Peroxisome Proliferator-activated Receptor delta (PPARd), PPARD (gene 5467) (Q03181 whole entry, looked up, the tested form may be a part): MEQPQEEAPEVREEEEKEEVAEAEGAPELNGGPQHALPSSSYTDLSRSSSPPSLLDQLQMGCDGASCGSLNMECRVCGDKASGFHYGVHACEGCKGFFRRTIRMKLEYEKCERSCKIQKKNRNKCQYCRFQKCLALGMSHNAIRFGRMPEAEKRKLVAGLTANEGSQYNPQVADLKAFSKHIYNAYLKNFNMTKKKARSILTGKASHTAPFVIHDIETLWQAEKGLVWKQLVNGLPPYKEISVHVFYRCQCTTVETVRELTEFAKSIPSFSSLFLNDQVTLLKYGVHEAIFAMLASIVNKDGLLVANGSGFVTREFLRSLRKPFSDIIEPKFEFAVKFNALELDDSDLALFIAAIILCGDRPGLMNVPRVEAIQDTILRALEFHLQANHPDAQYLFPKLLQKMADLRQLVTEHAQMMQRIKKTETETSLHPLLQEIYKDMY
Sequence of Myc proto-oncogene protein (Homo sapiens) (P01106 whole entry, looked up, the tested form may be a part): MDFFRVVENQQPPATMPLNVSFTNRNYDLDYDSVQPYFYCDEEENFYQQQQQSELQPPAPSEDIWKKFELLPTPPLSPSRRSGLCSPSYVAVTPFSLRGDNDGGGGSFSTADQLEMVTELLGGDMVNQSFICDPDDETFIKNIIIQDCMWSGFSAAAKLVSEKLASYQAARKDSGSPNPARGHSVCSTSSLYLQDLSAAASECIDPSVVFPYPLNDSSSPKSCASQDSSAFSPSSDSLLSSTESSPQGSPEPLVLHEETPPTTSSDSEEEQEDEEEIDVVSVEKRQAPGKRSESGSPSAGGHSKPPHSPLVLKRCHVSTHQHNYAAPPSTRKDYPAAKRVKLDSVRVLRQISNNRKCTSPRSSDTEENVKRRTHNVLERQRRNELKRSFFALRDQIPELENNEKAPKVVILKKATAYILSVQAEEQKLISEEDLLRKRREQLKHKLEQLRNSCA
Sequence of human Retinoic Acid Receptor beta (RARb), RARB (gene 5915) (P10826 whole entry, looked up, the tested form may be a part): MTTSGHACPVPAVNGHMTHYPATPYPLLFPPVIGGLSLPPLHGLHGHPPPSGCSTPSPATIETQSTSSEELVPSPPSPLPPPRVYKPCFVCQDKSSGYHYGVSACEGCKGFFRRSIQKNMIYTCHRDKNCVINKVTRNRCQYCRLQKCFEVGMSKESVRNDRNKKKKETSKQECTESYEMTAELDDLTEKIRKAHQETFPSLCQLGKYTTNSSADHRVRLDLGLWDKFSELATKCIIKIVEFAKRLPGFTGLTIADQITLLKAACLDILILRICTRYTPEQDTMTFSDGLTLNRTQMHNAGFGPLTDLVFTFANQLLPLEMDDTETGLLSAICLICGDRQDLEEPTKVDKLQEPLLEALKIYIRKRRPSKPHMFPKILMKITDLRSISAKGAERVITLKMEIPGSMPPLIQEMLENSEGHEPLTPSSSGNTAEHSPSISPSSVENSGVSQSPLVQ
Sequence of Nuclear receptor subfamily 1 group I member 2 (Homo sapiens) (O75469 whole entry, looked up, the tested form may be a part): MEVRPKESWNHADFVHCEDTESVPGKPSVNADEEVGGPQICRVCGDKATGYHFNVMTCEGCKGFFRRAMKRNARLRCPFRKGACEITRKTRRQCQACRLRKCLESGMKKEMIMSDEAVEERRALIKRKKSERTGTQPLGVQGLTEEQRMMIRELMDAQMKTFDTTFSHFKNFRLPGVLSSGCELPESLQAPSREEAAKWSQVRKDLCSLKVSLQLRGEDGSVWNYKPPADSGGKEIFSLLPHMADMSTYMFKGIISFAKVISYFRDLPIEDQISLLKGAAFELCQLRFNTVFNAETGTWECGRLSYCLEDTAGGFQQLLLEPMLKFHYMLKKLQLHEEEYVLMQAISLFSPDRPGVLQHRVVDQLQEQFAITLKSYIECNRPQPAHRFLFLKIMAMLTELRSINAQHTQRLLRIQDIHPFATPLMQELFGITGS
Sequence of Cellular tumor antigen p53 (Homo sapiens) (P04637 whole entry, looked up): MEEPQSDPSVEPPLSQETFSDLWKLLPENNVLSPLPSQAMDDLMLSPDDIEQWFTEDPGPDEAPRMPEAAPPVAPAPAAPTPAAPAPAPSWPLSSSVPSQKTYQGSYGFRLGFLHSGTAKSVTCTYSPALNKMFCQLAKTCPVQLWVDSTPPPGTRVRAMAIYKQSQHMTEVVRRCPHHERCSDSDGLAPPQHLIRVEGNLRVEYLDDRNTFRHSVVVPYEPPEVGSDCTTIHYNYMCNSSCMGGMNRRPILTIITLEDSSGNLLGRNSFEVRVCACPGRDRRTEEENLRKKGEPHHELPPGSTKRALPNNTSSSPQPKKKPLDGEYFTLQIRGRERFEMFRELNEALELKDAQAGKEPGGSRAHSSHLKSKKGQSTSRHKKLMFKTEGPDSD

In the case of `O=P(O)(O)OCCC(F)(F)C(F)(F)C(F)(F)C(F)(F)C(F)(F)C(F)(F)F`, the call in [1], in assay [2], in [3], in [4], in assay [5] and in assay [6] was inactive. Also, the outcome in [7], in assay [8], in assay [9], in assay [10] and in assay [11] was inactive.

With `FC(F)(F)C(F)(F)C(F)(F)C(F)(F)C(F)(F)C(F)(F)CC1CO1` (centres undefined), the outcome in [1], in assay [2], in [3], in assay [4], in assay [12] and in [6] was inactive. The result in [7], in assay [13], in [9], in assay [14], in [15] and in assay [16] was inactive. For the same molecule, the outcome in assay [11] and in assay [17] was inactive.

For the molecule `CCCCNc1ccccc1`, the outcome in [2], in assay [3], in [4], in assay [5], in assay [6] and in [7] was inactive. Further, the molecule was classed as inactive in assay [8], in [9], in [16] and in assay [11].

In the case of `FC(F)(F)C(F)(F)C(F)(F)C(F)(F)C(F)(F)C(F)(F)CCS`, the result in assay [1], in [2], in [3], in [4], in assay [18] and in assay [6] was inactive. Also, the outcome in assay [7], in assay [13], in [8], in assay [16] and in [11] was inactive.

As for `FC(F)(F)C(F)(F)C(F)(F)N(C(F)(F)C(F)(F)C(F)(F)F)C(F)(F)C(F)(F)C(F)(F)F`, the molecule was classed as inactive in assay [2], in assay [3], in assay [4], in assay [5], in [18] and in assay [6]. Further, the outcome in [7], in [8], in assay [14], in [15], in [16] and in [17] was inactive.

On to `O=S(=O)(O)c1ccc2ccccc2c1`, for which the call in [2], in [3], in assay [4], in assay [5], in assay [13] and in assay [8] was inactive. Moreover, the molecule was called inactive in [16] and in assay [11]. The AC50 in assay [11] is 21 µM (active).

Take `O=C(O)C(F)(F)C(F)(F)OC(F)(F)F`: the molecule was classed as inactive in assay [2], in assay [3], in assay [4], in assay [12], in assay [18] and in assay [6]. In addition, the outcome in assay [7], in assay [19], in assay [13], in [14], in assay [15] and in assay [10] was inactive. In addition, the outcome in assay [16], in [11] and in assay [17] was inactive.

`CC(C)(C)C(=O)CC(=O)C(F)(F)C(F)(F)C(F)(F)F`: the molecule was classed as inactive in [1], in assay [2], in [3], in [4], in [12] and in assay [5]. The outcome in [18], in assay [6], in assay [7], in assay [13], in [8] and in [14] was inactive. For the same molecule, the result in assay [15], in assay [16], in assay [11] and in [17] was inactive. Also, in assay [10], the AC50 was 43.3 µM (active) and 44.3 µM (active).

The term AC50 denotes the concentration giving half of the maximal activity seen.
